Source: PubChem BioAssay

test: Plasmodium falciparum growth inhibition, primary screen, strain 3D7, DAPI fluorescence, 100 nL (AID 1184);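 further: parasites grown inside human red blood cells in medium with human serum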; conditions: P. falciparum 3D7 growth, 3 d, higher = more signal

| SMILES | z-score |
| --- | --- |
| O=C1OCCC=C[C@H]2OC34C=CCN(Cn5nnc6ccccc65)C(=O)[C@H]3N(CCCCCCO)C(=O)[C@@H]4C12 (stereo not given in full) | 0.006 |
| O=C1C[C@@](C(=O)NCCN2CCOCC2)(c2ccc([N+](=O)[O-])cc2)[C@@H](c2ccc(CO)cc2I)N1C1CCCCC1 | -1.37 |
| NC(=O)N1C(=O)C2C(C1=O)C1C=C(CCCO)C2C(c2cccs2)N1Cc1cccc(OC(F)(F)F)c1 (stereo not given) | 0.379 |
| C=C(/C(=C/C[C@H](OC(C)=O)c1ccccc1OCCO)c1cc(C(=O)OC)ccc1OC)C(C)C | -2.42 |
| CCCC[C@@H](O)C1=C(COc2ccccc2)C[C@H]2C(=O)N(C)C(=O)[C@H]2[C@H]1CO | -0.764 |
| O=C1NC(=O)C2C1C=CC(C(O)c1cccc3ccccc13)N2Nc1ccc(Cl)cc1Cl (stereo not given) | -0.0879 |
| COc1ccc(-c2cc3c(c(CCc4ccccc4)n2)[Si](C(C)C)(C(C)C)OC3)cn1 | -0.118 |
| COC(=O)[C@@]1(Cc2ccc(F)cc2)[C@H]2c3cc(C(=O)N4CCCC4)n(CCc4ccc(O)c(O)c4)c3C[C@H]2CN1C(=O)c1ccccc1 | -1.47 |
| CC1=C[C@@]2(CO)C(=O)[C@]3(CO3)[C@@H]1[C@H]1[C@]2(C)C=C(CO)C(=O)[C@]12CO2 | -1.27 |
| O=C(NCC(F)(F)F)[C@@H]1c2ccccc2C(=O)N(Cc2ccc(OC(F)(F)F)cc2)[C@H]1c1ccc(CO)cc1 | -0.828 |
| COC(=O)Cn1c(C(=O)N(C)C)cc2c1C[C@H]1CN(C(=O)c3ccccc3)[C@@](Cc3ccc(F)cc3)(C(=O)OC)[C@@H]21 | -0.0793 |
| COc1ccc([Si](C)(C)[C@H]2[C@H](CC(=O)N(CCO)Cc3ccccc3)O[C@@]3(C(=O)N(Cc4cccc(N5CCOC5=O)c4)c4ccccc43)[C@@H]2C)cc1 | -2.69 |
| COCCCNC(=O)[C@]1(CCS(=O)(=O)c2ccccc2)N=C(c2ccc(OCCCO)cc2)O[C@@H]1c1ccccc1CN=[N+]=[N-] | -2.3 |
| [N-]=[N+]=Nc1ccccc1C[C@]1(C(N)=O)N=C(c2ccc(OCCCO)cc2)O[C@H]1c1ccccc1N=[N+]=[N-] | -2.65 |
| C#CCN([C@@H](Cc1ccc(O)cc1)C(=O)OC)[C@@H](/C=C/C1CC1)[C@H](O)Cc1ccccc1 | 0.501 |
| CN(C)c1ccc(C(O)C2C=CC3C(=O)N(c4ccccc4)C(=O)C3N2Nc2ccc([N+](=O)[O-])cc2)cc1 (stereo not given) | -0.704 |
| NCCCCCCNC(=O)[C@@H]1C[C@@H]2C(=O)N[C@@H](CCCCN)C(=O)N2[C@@H]1c1cccc(OCCO)c1 | 0.139 |
| CCOC(=O)C1=CC[C@@H](c2ccc(OCc3ccccc3)c(OC)c2)N(S(=O)(=O)c2ccc(C)cc2)[C@H]1c1ccc(SC)cc1 | -2.05 |
| COC(=O)[C@@]1(Cc2ccccc2)[C@H]2c3cc(C(=O)N(C)C)n(Cc4c(CO)[nH]cc(C)c4=O)c3C[C@H]2CN1C(=O)c1ccccc1 | -1.16 |
| CN1C(=O)C2C=CC(C(O)COCc3ccccc3)N(N(c3ccccc3)c3ccccc3)C2C1=O (stereo not given) | -0.144 |
| CCC[C@@H]1C[C@@]1(CCC)[C@@H](NC(=O)OCc1ccccc1)c1ccc(-c2ccccc2)cc1 | -0.54 |
| COCCOC(=O)N1C(=O)[C@@]2(c3cc(C#CC4=CCCCC4)ccc31)[C@H](c1ccc(OCCO)cc1)N1[C@H](c3ccccc3)[C@H](c3ccccc3)OC(=O)[C@H]1[C@@H]2C(=O)NC[C@H](O)c1ccccc1 | -2.1 |
| C=C(CCCC)/C(=C/C[C@@H](OC(=O)c1ccncc1)c1ccccc1OCCO)c1cnc2ccccc2c1 | -3.02 |
| CC1CC/C=C\[C@H]2OC34C=CCN(C(C)C)C(=O)[C@H]3N(CCCCCCO)C(=O)[C@@H]4C2C(=O)O1 (stereo not given in full) | -0.565 |
| O=C1C2C=CC(C(O)c3ccc(Br)cc3)N(Nc3ccccc3F)C2C(=O)N1c1ccccc1 (stereo not given) | -0.133 |
| COC(=O)[C@@]1(Cc2ccc(OC)cc2)[C@H]2c3cc(C(=O)N4CCCC4)n(Cc4cccc5ccccc45)c3C[C@H]2CN1C(=O)c1ccccc1 | -1.58 |
| CCOC(=O)C1CCCCN1 (stereo not given) | 1.57 |
| COc1ccc([Si](C)(C)[C@H]2[C@H](CCn3cc([C@H](O)c4ccccc4)nn3)O[C@@]3(C(=O)N(Cc4ccc(N5C(=O)c6cccc7cccc5c67)cc4)c4ccccc43)[C@@H]2C)cc1 | -1.59 |
| [N-]=[N+]=NCc1ccccc1C[C@@]1(C(=O)N2CCOCC2)N=C(c2ccc(OCCCO)cc2)O[C@@H]1c1ccccc1 | -2.73 |
| COC(=O)C(CC#Cc1ccc2c(c1)[C@]1(C(=O)N2)[C@H](C(=O)N2CCN(c3ncccn3)CC2)[C@H]2C(=O)O[C@H](c3ccccc3)[C@H](c3ccccc3)N2[C@@H]1c1ccc(OCCO)cc1)C(=O)OC | -1.97 |
